Reference: PubChem BioAssay (EPA / NIEHS)
Calls of active or inactive are those of the source. How the source made its calls: active means hit-call score of the fitted dose curve at least 0.9, where 1 is the maximum; inactive means score below 0.9.

Tests used:
[1] = read-out: Urokinase-type plasminogen activator receptor (uPAR), PLAUR (gene 5329); assay: BSK_4H_uPAR: BioMAP Diversity Plus: 4H Assay for Urokinase-type plasminogen activator receptor (uPAR) Biomarker Activity (AID 2283030); conditions: primary human endothelial cells (HUVEC); actives raise or lower the signal
Outline: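 uPAR level read by ELISA on HUVEC cultures (BioMAP 4H) 24 h post-dosing, analyzed for gain or loss relative to DMSO. Parallel SRB staining assessed overt cytotoxicity.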

[2] = read-out: Vascular endothelial growth factor receptor 2 (Homo sapiens) (UniProt P35968); assay: BSK_4H_VEGFRII: BioMAP Diversity Plus: 4H Assay for Vascular endothelial growth factor receptor 2 (VEGFR2) Biomarker Activity (AID 2283031); conditions: primary human endothelial cells (HUVEC); actives raise or lower the signal;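 on AC50: cell-surface VEGFR2 protein level quantified by ELISA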
Outline: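 Measured by ELISA after 24 h of compound treatment: VEGFR2 on primary human umbilical vein endothelial cells, fitted in both directions relative to DMSO. Parallel cultures received SRB staining (560 nm) for overt cytotoxicity.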

[3] = read-out: Vascular cell adhesion molecule 1 (VCAM1), VCAM1 (gene 7412); assay: BSK_4H_VCAM1: BioMAP Diversity Plus: 4H Assay for Vascular cell adhesion molecule 1 (VCAM1) Biomarker Activity (AID 2283033); conditions: primary human endothelial cells (HUVEC); actives raise or lower the signal
Outline: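 VCAM-1 ELISA read 24 h after chemical dosing of HUVEC in the BioMAP 4H system, with gain or loss of signal fitted relative to DMSO. Parallel SRB staining (560 nm) checked overt cytotoxicity.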

[4] = read-out: Interferon-gamma inducible Protein 10 (IP10), CXCL10 (gene 3627); assay: BSK_BE3C_IP10: BioMAP Diversity Plus: BE3C Assay for Interferon-gamma inducible Protein 10 (IP10) Biomarker Activity (AID 2283034); conditions: primary human bronchial epithelial cells; actives raise or lower the signal
Outline: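 IP-10 quantified by ELISA in human primary bronchial epithelial cell cultures at 24 hours post-dosing. Gain or loss of signal fitted relative to DMSO; parallel SRB staining assessed overt cytotoxicity.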

[5] = read-out: Monokine induced gamma interferon (MIG), CXCL9 (gene 4283); assay: BSK_BE3C_MIG: BioMAP Diversity Plus: BE3C Assay for Monokine induced gamma interferon (MIG) Biomarker Activity (AID 2283035); conditions: primary human bronchial epithelial cells; actives raise or lower the signal
Outline: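 Dose cells (human primary bronchial epithelial), incubate 24 h, quantify MIG by ELISA, then fit concentration–response in both directions relative to DMSO control.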

[6] = read-out: Plasminogen activator inhibitor-1 (PAI1), SERPINE1 (gene 5054); assay: BSK_BE3C_PAI1: BioMAP Diversity Plus: BE3C Assay for Plasminogen activator inhibitor-1 (PAI1) Biomarker Activity (AID 2283037); conditions: primary human bronchial epithelial cells; actives raise or lower the signal
Outline: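 PAI-1 was measured by ELISA in human primary bronchial epithelial cultures 24 h after chemical dosing, with cytotoxicity checked by SRB total-protein staining in parallel cultures. Activity was fitted in both directions relative to DMSO.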

[7] = read-out: urokinase plasminogen activator (uPA), PLAU (gene 5328); assay: BSK_BE3C_uPA: BioMAP Diversity Plus: BE3C Assay for urokinase plasminogen activator (uPA) Biomarker Activity (AID 2283038); conditions: primary human bronchial epithelial cells; actives raise or lower the signal
Outline: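 ELISA for uPA on human primary bronchial epithelial cultures 24 h post-treatment, gain or loss against DMSO. Parallel SRB staining (0.1% after 10% TCA fixation, 560 nm) assessed overt cytotoxicity.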

[8] = read-out: Urokinase-type plasminogen activator receptor (uPAR), PLAUR (gene 5329); assay: BSK_BE3C_uPAR: BioMAP Diversity Plus: BE3C Assay for Urokinase-type plasminogen activator receptor (uPAR) Biomarker Activity (AID 2283039); conditions: primary human bronchial epithelial cells; actives raise or lower the signal;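 further: cells exposed to compound for one day before measurement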
Outline: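 uPAR levels were measured by ELISA after 24 h compound treatment of primary human bronchial epithelial cells, fitted in both directions relative to DMSO. Parallel SRB staining served as the cytotoxicity read-out.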

[9] = read-out: Tissue plasminogen activator (tPA), PLAT (gene 5327); assay: BSK_BE3C_tPA: BioMAP Diversity Plus: BE3C Assay for Tissue plasminogen activator (tPA) Biomarker Activity (AID 2283041); conditions: primary human bronchial epithelial cells; actives raise or lower the signal
Outline: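 tPA measured by ELISA 24 h after dosing human primary bronchial epithelial cells (BE3C system). Changes in either direction were fitted against DMSO. Parallel cultures were stained with SRB to flag overt cytotoxicity.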

[10] = read-out: Interleukin-8 (IL8), CXCL8 (gene 3576); assay: BSK_CASM3C_IL8: BioMAP Diversity Plus: CASM3C Assay for Interleukin-8 (IL8) Biomarker Activity (AID 2283042); conditions: primary human coronary artery smooth muscle cells; actives raise or lower the signal;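 further: IL-8 protein level quantified by ELISA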
[11] = read-out: Human Leukocyte Antigen - DR isotype (HLADR), HLA-DRA (gene 3122); assay: BSK_CASM3C_HLADR: BioMAP Diversity Plus: CASM3C Assay for Human Leukocyte Antigen - DR isotype (HLADR) Biomarker Activity (AID 2283043); conditions: primary human coronary artery smooth muscle cells; actives raise or lower the signal;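 further: cell-surface HLA-DR protein level quantified by ELISA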
[12] = read-out: Macrophage colony-stimulating factor (MCSF), CSF1 (gene 1435); assay: BSK_CASM3C_MCSF: BioMAP Diversity Plus: CASM3C Assay for Macrophage colony-stimulating factor (MCSF) Biomarker Activity (AID 2283044); conditions: primary human coronary artery smooth muscle cells; actives raise or lower the signal;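 further: M-CSF protein amount quantified by ELISA after 24 h exposure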
[13] = read-out: Low-density lipoprotein receptor (LDLR), LDLR (gene 3949); assay: BSK_CASM3C_LDLR: BioMAP Diversity Plus: CASM3C Assay for Low-density lipoprotein receptor (LDLR) Biomarker Activity (AID 2283045); conditions: primary human coronary artery smooth muscle cells; actives raise or lower the signal;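 further: LDLR protein level on the cell surface quantified by ELISA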
[14] = read-out: Monocyte Chemoattractant Protein-1 (MCP1), CCL2 (gene 6347); assay: BSK_CASM3C_MCP1: BioMAP Diversity Plus: CASM3C Assay for Monocyte Chemoattractant Protein-1 (MCP1) Biomarker Activity (AID 2283046); conditions: primary human coronary artery smooth muscle cells; actives raise or lower the signal;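 further: MCP-1 level quantified by ELISA 24 h after dosing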
[15] = BSK_CASM3C_Proliferation: Cell Proliferation Assessment in the BioMAP Diversity Plus: CASM3C Assay (AID 2283047); conditions: primary human coronary artery smooth muscle cells;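 further: sulforhodamine B total protein stain as relative cell number at 560 nm; sub-confluent cells exposed 48 h before staining; fitted both ways against DMSO so gain or loss of cell number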
[16] = read-out: Monokine induced gamma interferon (MIG), CXCL9 (gene 4283); assay: BSK_CASM3C_MIG: BioMAP Diversity Plus: CASM3C Assay for Monokine induced gamma interferon (MIG) Biomarker Activity (AID 2283048); conditions: primary human coronary artery smooth muscle cells; actives raise or lower the signal;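 further: MIG protein level measured by ELISA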
[17] = read-out: serum amyloid A (SAA), SAA1 (gene 6288); assay: BSK_CASM3C_SAA: BioMAP Diversity Plus: CASM3C Assay for serum amyloid A (SAA) Biomarker Activity (AID 2283049); conditions: primary human coronary artery smooth muscle cells; actives raise or lower the signal;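 further: SAA protein level quantified by ELISA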
[18] = read-out: Interleukin-6 (IL6), IL6 (gene 3569); assay: BSK_CASM3C_IL6: BioMAP Diversity Plus: CASM3C Assay for Interleukin-6 (IL6) Biomarker Activity for (AID 2283040); conditions: primary human coronary artery smooth muscle cells; actives raise or lower the signal
[19] = read-out: Transforming growth factor beta 1 (TGFb1), TGFB1 (gene 7040); assay: BSK_BE3C_TGFb1: BioMAP Diversity Plus: BE3C Assay for Transforming growth factor beta 1 (TGFb1) Biomarker Activity (AID 2283036;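 further: TGF-b1 protein level measured by ELISA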); conditions: primary human bronchial epithelial cells; actives raise or lower the signal
Outline: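 ELISA readout of TGF-b1 from human lung bronchial epithelial primary cells, taken 24 h post-treatment. Gain or loss of signal fitted relative to DMSO baseline, with parallel SRB staining for overt cytotoxicity.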

[20] = read-out: Human Leukocyte Antigen - DR isotype (HLADR), HLA-DRA (gene 3122); assay: BSK_BE3C_HLADR: BioMAP Diversity Plus: BE3C Assay for Human Leukocyte Antigen - DR isotype (HLADR) Biomarker Activity (AID 2283032); conditions: primary human bronchial epithelial cells; actives raise or lower the signal
Outline: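 Cell-surface HLA-DR ELISA readout at 24 h after dosing in the BE3C primary human lung bronchial epithelial system; gain or loss of signal against DMSO, with parallel sulforhodamine B staining of total protein for overt cytotoxicity.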

Measured: AC50

CCC(=O)O[C@H]1CC[C@H]2[C@@H]3CCC4=CC(=O)CC[C@]4(C)[C@H]3CC[C@]12C
active: [1] 30.3 µM | [2] 28 µM | [3] 37.4 µM | [15] 20 µM
not listed: [18] | [19] | [20]
inactive: all other assays above

ClC1=C(Cl)[C@]2(Cl)[C@@H]3[C@@H](Cl)[C@H]4O[C@H]4[C@@H]3C1(Cl)C2(Cl)Cl
active: [15] 12.3 µM
not listed: [19] | [20]
inactive: all other assays above

CC1=C2C[C@H]3[C@@H](CC=C4C[C@@H](O)CC[C@@]43C)[C@@H]2CC[C@]12O[C@@H]1C[C@H](C)CN[C@H]1[C@H]2C
active: [13] 2.8 µM
not listed: [19] | [20]
inactive: all other assays above

C[C@]12CCC(=O)C=C1CC[C@@H]1[C@@H]2CC[C@@]2(C)[C@H]1CC[C@]2(C)O
not listed: [19] | [20]
inactive: all other assays above

Cc1ccccc1[N+](=O)[O-]
not listed: [19] | [20]
inactive: all other assays above

CC(C)(c1ccccc1)c1ccc(O)cc1
active: [1] 32 µM | [3] 32.1 µM | [4] 30.5 µM | [5] 32.2 µM | [6] 34.1 µM | [9] 29.3 µM | [11] 32.3 µM | [15] 30.5 µM
not listed: [19] | [20]
inactive: all other assays above

CCOCCOC(C)=O
not listed: [20]
inactive: all other assays above

c1ccc(-c2ccccc2)cc1
not listed: [2] | [19]
inactive: all other assays above

CCCN(CCC)N=O
not listed: [11] | [20]
inactive: all other assays above

CCCCCCCCOC(=O)c1ccccc1C(=O)OCCCCCCCC
active: [1] 3.7 µM
not listed: [20]
inactive: all other assays above

Cc1cc(O)ccc1Cl
not listed: [19] | [20]
inactive: all other assays above

CCC(C)(c1ccc(O)cc1)c1ccc(O)cc1
active: [1] 34.8 µM | [4] 28.9 µM | [7] 4.96 µM | [15] 25.5 µM
not listed: [3] | [19] | [20]
inactive: all other assays above

O=S(=O)(O)C(F)(F)C(F)(F)C(F)(F)C(F)(F)C(F)(F)C(F)(F)F
not listed: [19] | [20]
inactive: all other assays above
